# GLP-1R agonist: qHTS of GLP-1 Receptor Agonists; HEK293 GLP-1R CRE-luciferase, luminescence, 4-6 h; cells express a hypersensitive GLP-1R form; Potency, µM (titrated, usually from 45.6 µM), for the others: top-dose activation, usual class: activators; 380,000 compounds, 0.007% hits; note: potency is the fitted concentration of half-maximal effect; % of control where 0% means no effect
# Target sequence (P43220 whole entry, looked up): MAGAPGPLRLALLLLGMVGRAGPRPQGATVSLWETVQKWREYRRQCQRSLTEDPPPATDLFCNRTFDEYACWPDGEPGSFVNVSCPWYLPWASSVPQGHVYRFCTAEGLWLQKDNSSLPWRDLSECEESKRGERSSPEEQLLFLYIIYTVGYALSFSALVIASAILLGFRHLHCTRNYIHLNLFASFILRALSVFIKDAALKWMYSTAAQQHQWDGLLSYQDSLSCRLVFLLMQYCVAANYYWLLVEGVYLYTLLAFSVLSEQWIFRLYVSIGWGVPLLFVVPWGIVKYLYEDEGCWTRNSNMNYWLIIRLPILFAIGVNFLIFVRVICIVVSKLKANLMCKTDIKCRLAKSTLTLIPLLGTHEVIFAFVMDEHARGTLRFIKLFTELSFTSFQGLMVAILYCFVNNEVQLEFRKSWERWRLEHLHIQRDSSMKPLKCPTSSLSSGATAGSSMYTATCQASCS
# GLP-1R inv ag: qHTS of GLP-1 Receptor Inverse Agonists (Inhibition Mode). 410,000 compounds, 1.6% hits. Potency, µM (highest dose often 38.3 µM), for the others: top-dose activity change, negative = inhibition, usual class: inhibitors. HEK293 GLP-1R CRE-luciferase, luminescence, 24 h; GLP-1R form is constitutively active; note: potency is the fitted concentration of half-maximal effect; % is set by controls: 0 for no effect and ±100 for the full control effect; nearly all actives have a fitted effect of over 55% in size
#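 HEK293 cells stably co-expressing a cAMP-responsive luciferase reporter and constitutively active GLP-1R were seeded, incubated 12 h, then exposed to compounds for 24 h at 37 C. Luminescence was read 12 min after detection reagent; inverse agonists lower signal.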
# KCNH2 3.1 block: qHTS for Inhibitors of KCHN2 3.1: Mutant qHTS | Potassium voltage-gated channel subfamily H member 2, brain isoform KCNH2 3.1 (human) | 340,000 compounds, 0.95% hits | activity change, % (tested at about 1.8 µM) | AID 720553, 2013 | U2OS KCNH2 3.1, thallium flux FluxOr; stronger effect = lower value;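 active = maximum activity change below -70%; inconclusive = maximum activity change from -70% to -50%; inactive = maximum activity change above -50%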;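 note: thallium influx rate constant from kinetic fluorescence after stimulation buffer; % is set by controls: 0 for no effect and ±100 for the full control effect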
#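 Normalized rate constant (relative to positive and negative DMSO controls) derived from a 2 min kinetic fluorescence read after stimulation; U2OS cells expressing the 3.1 isoform via virus at 1.77 x 10^8 /mL.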
# KCNH2 WT inh: qHTS for Inhibitors of KCHN2 3.1: Wildtype qHTS | U2OS, BacMam KCNH2, thallium flux FluxOr; stronger effect = lower value | activity change, % at 1.84 µM | 340,000 compounds, 0.37% hits | AID 720551, 2013;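 active = maximum activity change below -70%; inconclusive = maximum activity change between -70% and -50%; inactive = maximum activity change above -50%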; note: % is set by controls: 0 for no effect and ±100 for the full control effect
#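 U2OS cells transduced with wild-type KCNH2 virus are loaded with FluxOr dye for 45 min, and thallium flux is measured in kinetic reads before and after stimulation buffer. Rate constants are normalized to DMSO controls.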
# HEK293 tox: qHTS of GLP-1 Receptor Inverse Agonists: Cytotox Screen | 410,000 compounds, 0.13% hits | HEK293 cAMP-luciferase reporter cells, luminescence, 24 h | AID 624418, 2012 | Potency, µM (titrated, usually from 38.3 µM), inactives show top-dose activity change, negative = inhibition, hits mostly inhibitors;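 note: loss of luciferase light is scored as toxicity; potency is the fitted concentration of half-maximal effect; % is set by controls: 0 for no effect and ±100 for the full control effect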
#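 Cells in DMEM/10% Nu serum/1% pen-strep, 1536-well format. Pre-incubated 12 h, dosed with 23 nL compound, incubated a further 24 h. Luciferase detection, 12 min at room temp, luminescence.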
# GLS inh: qHTS for Inhibitors of Glutaminase (GLS) | GLS enzymatic activity, qHTS titration | Potency, µM (series often up to 45.5 µM), without a hit: top-dose activity change, negative = inhibition, most hits filed as inhibitors | 410,000 compounds, 0.21% hits; note: potency is the fitted concentration of half-maximal effect; % is set by controls: 0 for no effect and ±100 for the full control effect
#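 Glutamate formation by hKGA was monitored fluorometrically using coupled glutamate oxidase, HRP and Amplex Red. Substrate was added as 1 mM L-glutamine solution; incubation was 30 min at RT after an initial read.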
# The depositor's hits bear a star; ? = inconclusive; . = no result given; ! = not confirmed by another sample; [ ] = dose if it differs, or a comment. This is a sample that favours compounds with a hit; in the whole collection about 2.8% have one here. Unless noted, calls come from the whole dose curve; as a rule, active = well fitted curve in the direction sought with a large enough effect; inconclusive = small, poorly fitted or top-dose-only effect, or another doubt; inactive = no such curve, though single readings can be large; an effect the other way counts as inactive or inconclusive.
SMILES,GLP-1R agonist,GLP-1R inv ag,KCNH2 3.1 block,KCNH2 WT inh,HEK293 tox,GLS inh
COc1ccc(Cc2nnc(NC(=O)c3cc(OC)c(OC)c(OC)c3)s2)cc1,12.0%,-15.4%,7.9,-7.0,1.1%,1.2%
Cc1cccc(NC(=O)c2sc(-n3nc(C)c(CCC(C)C)c3C)nc2C)c1C,.,1.2%,.,.,15.0%,-7.8%
O=C1C2C(c3ccccc3)CC=CC2[C@H](c2ccc(C(F)(F)F)cc2)N1Cc1ccccc1 (some centres not stated),1.0%,?,9.6,-5.4,?,17.0%
O=[N+]([O-])c1cccc(OCCN2CCC(Cc3ccccc3)CC2)c1,2.6%,?,-70.5*,4.5,?,-11.8%
Cc1cc(Cl)ccc1OC(C)C(=O)Nc1ccc([N+](=O)[O-])cn1 (configuration not stated),-1.7%,?,-94.3*,-124.7*,2.3%,-3.5%
CC(C)(S)C(=O)N[C@H](CS)C(=O)O,-1.2%,.,.,.,.,-10.0%
COc1ccccc1Cn1c(=S)[nH]c2cc(C(=O)NCC3CCCO3)ccc2c1=O (configuration not stated),5.2%,-33.4%,8.5,-5.3,0.6%,51.0%
CCOC(=O)c1cnc2c(CC)cccc2c1NCCCN1CCOCC1,22.9%,?,-73.5*,-4.8,-19.9%,2.5%
CCOC(=O)c1sc2ccccc2c1S(=O)(=O)Nc1ccc(N(C)C)cc1,.,?,.,.,3.5%,53.2%
Cn1cc(CN2CCCC(C(=O)c3cc(F)ccc3F)C2)c2ccccc21 (configuration not stated),11.2%,?,-5.5,46.6,-29.7%,-3.9%
Cc1ccc(CC(=O)N2CCN(c3cccc(C(F)(F)F)c3)CC2)cc1,0.1%,8.91µM*,-14.0,-2.7,-14.4%,-0.5%
CC1CCN(S(=O)(=O)c2ccc3c(c2)c(=O)c(C(=O)NCc2ccc(Cl)cc2)cn3C)CC1,.,-0.3%,.,.,12.4%,0.4%
CCN(CC(=O)NC(=O)NCc1ccco1)Cc1nc2ccccc2c(=O)[nH]1,0.1%,-12.3%,-3.9,1.0,11.2µM*,35.2%
O=S(=O)(c1ccc(Cl)cc1)N1CCN(c2nc(-c3cccs3)nc3ccccc23)CC1,-4.0%,9.5%,-89.9*,0.5,-5.7%,3.5%
COc1cccc2c1ncc1c(-c3ccc(C)cc3)nn(-c3ccc(F)cc3)c12,.,2.3%,.,.,2.4%,3.1%
COc1ccc(C2N(c3ccc(Cl)cc3)N=C(C(C)=O)N(C)N2C(C)=O)cc1 (configuration not stated),8.8%,10µM*,-1.5,-9.9,15.5%,-6.1%
CCOc1ccc(NC(=O)CC2C(=O)N(CC)C(=S)N2CCN2CCOCC2)cc1 (configuration not stated),3.2%,-32.5%,-87.5*,0.0,15.0%,?
CCc1ccc(Nc2nc(N3CCOCC3)nc(N3CCOCC3)n2)cc1,-6.2%,?,-22.4,8.3,4.8%,-0.1%
COc1ccc(CCC(=O)N2c3ccccc3N=C(c3ccc(C(F)(F)F)cc3)C2C(=O)NC(C)(C)C)cc1 (configuration not stated),.,4.47µM*,.,.,25.8%,.
Fc1cccc(/C=C2\CCCC3=C2NC(=S)NC3c2cccc(F)c2)c1 (configuration not stated),-5.4%,10µM*,-7.7,-5.9,-31.9%,0.6%
Cc1ccccc1-n1c(=O)c2ccccc2n2cnnc12,4.1%,0.0%,.,1.3,-19.7%,.
Cc1cc(C)cc(CN2CCC(Oc3ccc(C(=O)N4CCCC4)cc3)CC2)c1,1.0%,10µM*,-11.8,18.0,-30.0%,-1.4%
CC(C)c1ccc(NC(=O)c2cc(S(=O)(=O)NCC3COc4ccccc4O3)ccc2F)cc1 (configuration not stated),-0.1%,?,-71.7*,13.3,2.6%,5.2%
CN1CCCN(C(c2ccccc2)c2ccc(Cl)cc2)CC1 (configuration not stated),21.3%,?,-98.5*,-21.7,?,5.2%
Cn1nc(C(F)(F)F)c(-c2ccc(Br)cc2)c1NC(=O)c1cccnc1,7.4%,?,-18.0,2.7,-14.3%,-0.4%
SMILES,GLP-1R agonist,GLP-1R inv ag,KCNH2 3.1 block,KCNH2 WT inh,HEK293 tox,GLS inh
COc1ccccc1N1CCN(C(=O)c2cnn(-c3cccc(Cl)c3)c2C2CCN(C(=O)OC(C)(C)C)CC2)CC1,.,?,.,.,-13.2%,-0.6%
C=C1CCN([C@H](C(=O)NCc2ccccc2)C(C)C)S(=O)(=O)c2ccccc21,0.9%,-1.0%,-21.2,3.7,33.8%,3.0%
CC1CCCCC1NC(=O)COC(=O)c1c2c(nc3ccccc13)/C(=C\c1ccco1)CC2 (configuration not stated),6.6%,-18.9%,11.3,0.6,-32.3%,11.2µM*
COc1ccc(NS(=O)(=O)c2cc([N+](=O)[O-])ccc2N/N=C\c2c(C)[nH]c3ccccc23)cc1,-7.5%,-13.2%,11.1,2.2,-0.6%,11.2%
OCC1(Cc2ccc(Cl)cc2)CCN(Cc2ccc(F)c(F)c2)CC1,-3.9%,7.94µM*,?,1.9,-25.5%,13.7%
Cc1ccccc1OCc1n(CC(=O)OC2CC(C)CCC2C(C)C)c2ccccc2[n+]1C (configuration not stated),12.3%,?,-9.8,-81.5*!,?,-1.5%
CCCOCCOC(=O)C1=C(C)NC(=O)NC1c1cc(Cl)c(O)c(OC)c1 (configuration not stated),2.1%,-0.8%,-72.3*,-6.2,-1.1%,41.9%
CCCCOc1ccccc1C(=O)N(Cc1cccc(F)c1)C1CCS(=O)(=O)C1 (configuration not stated),.,-5.9%,.,.,4.8%,-0.6%
CCCCNC(=O)CCCn1c(=O)c2ccccc2n(Cc2ccccc2C)c1=O,0.6%,-16.3%,.,.,-4.5%,-5.1%
Cc1ccc(NC(=O)CN(c2cc(C)cc(C)c2)S(=O)(=O)c2c(C)noc2C)nc1,1.6%,?,4.6,-6.0,-25.2%,-2.1%
CCOc1ccc(CN2CCN(C3CCSCC3)CC2CCO)cc1 (configuration not stated),5.4%,-12.7%,-84.1*,-12.4,0.6%,4.0%
COc1ccc(C2c3[nH]c4ccccc4c3C[C@H]3C(=O)N(c4ccccc4C(=O)N4CCC[C@H]4C(=O)O)C(=O)N23)cc1 (some centres not stated),-2.8%,-2.5%,0.8,-0.4,-13.4%,10.4%
Cc1ccccc1-n1sc2cc(F)ccc2c1=O,4.2%,?,-5.2,1.6,4.47µM*,?
CCOC(=O)C1(Cc2ccccc2)CCN(Cc2cccc(OC)c2O)CC1,11.1%,?,-18.1,28.5,-0.4%,?
